This is an account of results in PubChem BioAssay AID1508621 (National Center for Advancing Translational Sciences (NCATS), 2021).

Records with an inconclusive call do not appear. Values without a mark were called inactive. Activity calls are given as the source filed them. Calls follow the shape of the dose curve; as a rule, active = well fitted inhibition curve with a large enough effect; inconclusive = small, poorly fitted or top-dose-only effect; inactive = no such curve, though single readings can be large or run the other way.
Potency is read from the fitted curve at half-maximal effect.

The nature of this assay: Confirmatory qHTS for Identification of Small Molecule Inhibitors of Huntingtin Promoter Activity. Also: nearly all actives have a fitted effect of over 65% in size.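 As to activity change, negative = inhibition: 0% = vehicle control and -100% = zero luminescence signal.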 The note with it: HEK293 HTT promoter firefly luciferase reporter, 24 h; series mostly up to 57.5 µM; activity change, negative = inhibition: at the top concentration. An outline of the steps: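 HEK293 luciferase reporter cells, 2,500/well, cultured 24 h, then exposed to compounds at up to 57.5 uM final for 24 h at 37C. Firefly luciferase luminescence read; normalized to vehicle (0%) and zero RLU (-100%).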
For the compound `Cc1nc(Nc2n[nH]c3c2CN(C(=O)N[C@H](CN(C)C)c2ccccc2)C3(C)C)c2sccc2n1`, the “activity change, negative = inhibition” value is -21.1%. On to `COc1cccc(N2CCN(C(=O)c3ccc4nc(N5CCC(C)CC5)sc4c3)CC2)c1`, for which the Potency was 8.49 µM (active). On to `Cc1ccc2nc(CSc3nnc(NC(=O)COc4ccccc4)s3)cc(=O)n2c1`, for which the “activity change, negative = inhibition” value was 1.77%. For `Cc1cccc(N2CCN(C(=O)c3ccc(NC(=O)c4nsc5ccccc45)cc3)CC2C)c1` (stereo not drawn), the “activity change, negative = inhibition” value was -63.2%. Same read-out and setting: with `CCn1cc(C(=O)N2CCN(c3ccc(C)cc3)C(C)C2)c(=O)c2cc(S(=O)(=O)N3CCCC3)ccc21` (stereo not drawn) the figure was -9.37%.

Take `CN(C)c1ccc(C(=O)NCCCCCCC(=O)NO)cc1`: the “activity change, negative = inhibition” value was 358%. In the case of `CCc1ccc(NC(=O)Nc2cn(C)c(=O)c3ccccc23)cc1`, the “activity change, negative = inhibition” value was -22.2%. On the same count and under the same terms, to `Cn1c(=O)n(C)c2cc(NS(=O)(=O)c3ccc(F)cc3)ccc21` belongs 38.7%; to `Cn1c(NCCN(CCO)CCCc2ccc([N+](=O)[O-])cc2)cc(=O)n(C)c1=O`, -2.78%. Same read-out and setting: to `CCN(Cc1ccccc1)C(=O)c1cc(-c2ccccc2)n[nH]1` belongs 57.6%; to `O=C(Cc1ccccc1)Nc1cccc(-c2cn3cccnc3n2)c1`, 42.3%.

Turning to `COc1cc(OC)cc(C(=O)Nc2c(C(=O)Nc3ccc(F)cc3)oc3ccccc23)c1`, the “activity change, negative = inhibition” value was -6.52%. On the same count and under the same terms, to `CC(=O)c1ccc(NS(=O)(=O)c2ccc3[nH]c(=O)[nH]c3c2)cc1` belongs 56.3%; to `CN(C)Cc1ccc(-c2nc3cccc4c3n2CCNC4=O)cc1`, -26.9%; to `CCOc1ccccc1NC(=O)C(=O)c1cc(C)n(-c2ccc(F)cc2)c1C`, 37.3%. In the case of `CCc1c(C)sc2c1CCN(Cc1ccc(F)cc1)C2c1ccccc1` (stereo not drawn), the “activity change, negative = inhibition” value was -16.4%. Turning to `COc1ccc(-c2noc(N3CCC(C(=O)N4CCN(c5cccc(OC)c5)CC4)CC3)n2)cc1`, the Potency was 1.35 µM (active). Consider `CCc1ccc(-n2c(SCC(=O)NC(C)CC)nc3n[nH]c(C)c3c2=N)cc1` (stereo not drawn), for which the “activity change, negative = inhibition” value is -17.2%. As for `COc1ccc(-c2ccc3ncc4c(c3c2)n(-c2ccc(N3CCNCC3)c(C(F)(F)F)c2)c(=O)n4C)cn1`, the “activity change, negative = inhibition” value is -2.51%.

Take `Cc1cc(Nc2sc(C(=O)c3ccc(F)cc3)c(N)c2C(=O)Nc2ccc(F)cc2)ccc1Cl`: the Potency is 1.69 µM (active). For `COc1ccc(S(=O)(=O)c2cc3cc(C(C)(C)C)cc(O)c3oc2=O)cc1`, the “activity change, negative = inhibition” value was -18.7%.

Regarding `Cc1ccc(C2=CC(c3ccc(Cl)cc3)n3nc(-c4ccc(C)cc4)nc3N2)cc1` (stereo not drawn), the “activity change, negative = inhibition” value is -24.2%.

Turning to `COc1ccccc1N1CCN(S(=O)(=O)c2ccc(F)c(C(=O)Nc3ccc(Cl)cc3C(F)(F)F)c2)CC1`, the “activity change, negative = inhibition” value is -15.9%.

Take `O=c1c(O)c(-c2ccc(O)cc2)oc2cc(O)cc(O)c12`: the “activity change, negative = inhibition” value was 19.1%. On to `CC[C@@H]1C(=O)N(C)c2cnc(Nc3ccc(C(=O)NC4CCC(N5CCN(CC6CC6)CC5)CC4)cc3OC)nc2N1C(C)C` (stereo partly drawn), for which the “activity change, negative = inhibition” value was 11.8%.

In the case of `O=C(C=Cc1ccc(O)cc1)c1ccc(O)cc1O`, the “activity change, negative = inhibition” value was 20%. Still for that read-out and setting: with `O=C(NCc1cccs1)c1ccc(Cn2c(SCc3ccc(F)cc3)nc3cccnc32)cc1` the figure was -22.4%; with `Cc1[nH]c2ccccc2c1CCNCc1ccc(C=CC(=O)NO)cc1`, 254%.

With `COc1cccc(N2CCN(C(=O)c3cccc(-n4c(C)nc5cccnc54)c3)CC2)c1`, the Potency is 23.9 µM (active). With `COc1ccc(-c2nnc(C3CCN(C(=O)c4ccccc4F)CC3)o2)cc1`, the “activity change, negative = inhibition” value is 12.9%. Turning to `Cc1cc(NC(=O)c2cc(-c3ccc(Cl)cc3)on2)nn1Cc1ccc(Cl)cc1`, the “activity change, negative = inhibition” value was -27%. Regarding `O=C1C2=C(Nc3ccccc3SC2c2ccc(C(F)(F)F)cc2)c2ccccc21` (stereo not drawn), the Potency was 19 µM (active). With `CC(=O)c1ccc(N2CCN(c3ncnc4c3cnn4-c3cc(Cl)ccc3C)CC2)cc1`, the Potency was 7.57 µM (active). The same measure, in the same setting: with `Cc1ccccc1NC(=O)c1c(NC(=O)C(F)(F)F)sc2c1CCCCC2` the figure was 0.849 µM (active).

In the case of `O=C(NCc1ccccc1)c1cc2ccc3cccnc3c2[nH]1`, the “activity change, negative = inhibition” value was 51.7%. The same measure, in the same setting: with `COc1ccc(NC(=O)Cn2c(SCc3ccc(C)cc3)nc3cccnc32)cc1OC` the figure was -6.27%.

`O=C(Cn1cc(SCc2ccccc2F)c2ccccc21)N1CCCC1`: the “activity change, negative = inhibition” value is 38.7%. In the case of `CCc1nc2ccc(C(=O)NCCc3ccc(OC)cc3OC)cc2nc1CC`, the “activity change, negative = inhibition” value is -18.9%.
